Data published in PubChem BioAssay (NCATS).
Several values for one entry are separate records, joined by “and”; a condition that tells them apart may be missing. Identical values can stand only once. Records with an inconclusive call do not appear. Activity calls are given as the source filed them. Unless noted, the call rests on the fitted dose curve; in most records, active means well fitted curve in the direction sought with a large enough effect; inconclusive means small, poorly fitted or top-dose-only effect, or another doubt; inactive means no such curve, though single readings can be large; an effect the other way counts as inactive or inconclusive.

Key:
[1] = Cell Viability - BJ (AID 421; calls by dose curve;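 further: potency means the concentration at half of the fitted maximal effect; cells exposed to compound for 40 hours at 37 °C before readout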); conditions: BJ fibroblast viability, qHTS
Method in brief: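 Quantitative HTS: ATP depletion in BJ cells after 40 hr compound exposure in complete culture medium, detected with CellTiter-Glo; AC50 from standard Hill fits.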

[2] = Cell Viability - HepG2 (AID 433; calls by dose curve;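 further: potency means the concentration at half of the fitted maximal effect; cells exposed to compound for 40 hours; potency for ATP loss meaning cytotoxicity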); conditions: qHTS
Method in brief: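 Cytotoxicity read as ATP loss (CellTiter-Glo luminescence) after 40 hr compound exposure of HepG2, 1500 cells/well, 37 °C. AC50 by Hill equation; 0% set by DMSO, 100% inhibition by 100 uM tamoxifen.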

[3] = Cell Viability - N2a (AID 540); conditions: N2a mouse neuroblastoma cell viability; activity change, negative = cytotoxicity: at 92.2 µM (top of the series); further: nearly all actives have a fitted effect of over 45% in size; further: potency means the concentration at half of the fitted maximal effect;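 on activity change, negative = cytotoxicity: plate controls were DMSO alone for no effect and tamoxifen control for full effect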
Method in brief: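 CellTiter-Glo ATP luminescence, read 20 min after reagent at room temperature, reported viability following 40 h compound treatment at 37 °C. N2a mouse neuroblastoma cells seeded 1500/well; Hill equation gave AC50.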

[4] = Cell Viability - H-4-II-E (AID 543); conditions: H-4-II-E rat hepatoma viability; series mostly up to 92.2 µM;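 further: cells exposed to compound for 40 hours; nearly all actives have a fitted effect of over 35% in size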; further: potency means the concentration at half of the fitted maximal effect
Method in brief: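 CellTiter-Glo luminescence (intracellular ATP) measured after 40 h compound exposure at 37 °C in H-4-II-E rat hepatoma cells seeded at 1500/well. Values are AC50s fitted with the standard Hill equation.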

[5] = MultiTox-Fluor Cytotoxicity Assay - LYMP1-002 - Live Cells (AID 955); conditions: LYMP1-002 lymphoblastoid live-cell protease fluorescence viability; series mostly up to 46.1 µM;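 further: cells exposed to compound for 16 hours; on the % scale 0 is the no-effect control and ±100 the full control effect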
Method in brief: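 After 16 h compound exposure at 37 C, live LYMP1-002 lymphoblastoid cells (2500/well) were quantified by cleavage of cell-permeant GF-AFC substrate, read at 405/510 nm after 60 min. Concentration-response fitted with Hill equation for AC50.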

[6] = MultiTox-Fluor Cytotoxicity Assay - LYMP1-002 - Dead Cells (AID 960); conditions: LYMP1-002 lymphoblastoid cells, dead-cell protease fluorescence; series mostly up to 46.1 µM; further: nearly all actives have a fitted effect of over 60% in size; further: potency means the concentration at half of the fitted maximal effect
Method in brief: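 Dead-cell fluorescence (Ex/Em 485/520) after 16 h compound exposure at 37 C of LYMP1-002 lymphoblastoid cells in complete medium; AC50 by Hill equation, with data scaled between DMSO and 15 uM tetraoctylammonium bromide.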

[7] = Cell Viability - LYMP1-003 - Assay at 40 hr (AID 964); conditions: LYMP1-003 lymphoblastoid viability; series mostly up to 92.2 µM; further: nearly all actives have a fitted effect of over 60% in size; further: potency means the concentration at half of the fitted maximal effect
Method in brief: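 Viability is taken as cellular ATP, read by CellTiter-Glo luminescence after 40 h of compound exposure at 37 C. Cells: human lymphoblastoid line LYMP1-003 at 2500/well; AC50 values derived by Hill-equation fitting of concentration-response data.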

[8] = Cell Viability - LYMP2-004 (AID 966); conditions: LYMP2-004 lymphoblastoid cell viability, qHTS; series mostly up to 92.2 µM; further: nearly all actives have a fitted effect of over 65% in size; further: potency means the concentration at half of the fitted maximal effect;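 on activity change, negative = cytotoxicity: plate controls were DMSO only for no effect and tetraoctylammonium bromide control for full effect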
Method in brief: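 AC50 values come from Hill modelling of concentration-dependent loss of intracellular ATP, measured by CellTiter-Glo luminescence. Human LYMP2-004 lymphoblastoid cells (2500/well) were exposed to compound for 24 h at 37 C.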

[9] = Cell Viability - LYMP2-013 (AID 970); conditions: LYMP2-013 lymphoblastoid cells viability; series mostly up to 92.2 µM; further: nearly all actives have a fitted effect of over 55% in size; further: potency means the concentration at half of the fitted maximal effect
Method in brief: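 qHTS cytotoxicity: ATP-dependent luminescence (CellTiter-Glo, 30 min room temperature) read after 24 h compound exposure at 37 C of 2500 LYMP2-013 lymphoblastoid cells per well. Concentration-response fitted with Hill equation to give AC50.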

[10] = Cell Viability - LYMP2-002 (AID 977); conditions: LYMP2-002 lymphoblastoid cell viability, qHTS; series mostly up to 92.2 µM;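 further: plate controls were DMSO only for no effect and 92 µM tetraoctylammonium bromide for full effect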
Method in brief: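 Human lymphoblastoid cells (2500/well) in complete medium were preincubated 5 hr at 37 C, then exposed to compounds for 24 hr at 37 C. Intracellular ATP was read by CellTiter-Glo luminescence; AC50 came from Hill-equation concentration-response fits.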

[11] = Cell Viability - LYMP2-016 (AID 984); conditions: LYMP2-016 lymphoblastoid cell viability, qHTS; series mostly up to 92.2 µM; further: nearly all actives have a fitted effect of over 55% in size; further: potency means the concentration at half of the fitted maximal effect
Method in brief: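 Cytotoxicity was scored by luminescent ATP content (CellTiter-Glo) after 24 h compound exposure at 37 C of a human lymphoblastoid line at 2500 cells/well. Concentration-response data were fitted to the Hill equation for AC50.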

[12] = Cell Viability - LYMP2-018 (AID 985); conditions: LYMP2-018 lymphoblastoid cells, viability (qHTS); series mostly up to 92.2 µM; further: nearly all actives have a fitted effect of over 50% in size; further: potency means the concentration at half of the fitted maximal effect;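 on activity change, negative = cytotoxicity: plate controls were DMSO only for no effect and tetraoctylammonium bromide at 92 µM for full effect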
Method in brief: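 Viability read as CellTiter-Glo luminescence (cellular ATP) after 24 hr compound exposure at 37 C of 2500 LYMP2-018 lymphoblastoid cells/well, pre-plated 5 hr. Hill-equation modelling gave AC50.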

[13] = Cell Viability - LYMP2-020 (AID 986); conditions: series mostly up to 92.2 µM; further: nearly all actives have a fitted effect of over 55% in size; further: potency means the concentration at half of the fitted maximal effect
Method in brief: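 Cytotoxicity in qHTS format: luminescent ATP readout from CellTiter-Glo after 24 h compound exposure at 37 C in complete medium. LYMP2-020 lymphoblastoid cells were seeded at 2500/well; concentration-response data fitted to the Hill equation for AC50.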

[14] = Cell Viability - LYMP2-022 (AID 987); conditions: LYMP2-022 lymphoblastoid cell viability; series mostly up to 92.2 µM; further: nearly all actives have a fitted effect of over 55% in size; further: potency means the concentration at half of the fitted maximal effect
Method in brief: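 Cytotoxicity read as decreased cellular ATP (CellTiter-Glo luminescence, 30 min room temperature) after 24 hours compound exposure of 2500 lymphoblastoid LYMP2-022 cells/well at 37 C. Concentration-response data fitted with standard Hill equation for AC50.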

[15] = qHTS assay for small molecule antagonists of retinoid X receptor alpha signaling (AID 588546; active means well fitted inhibition curve with a large enough effect in the signal ratio, with a control signal flat, not every such curve was filed as active; the % refers to the signal ratio;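 further: cells stimulated with 9-cis-retinoic acid as agonist; on the % scale 0 is the no-effect control and ±100 the full control effect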); conditions: HEK293T RXRa-UAS-bla, beta-lactamase ratio, antagonist mode; measured here: W530 green channel, cytotoxicity proxy
Method in brief: (§1)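 Beta-lactamase reporter inhibition, read as CCF4 fluorescence ratio (ex 405, em 460/530 nm) after 2 h at RT. HEK293T UAS-bla cells, 2500/well, were stimulated with 9-cis-RA at 500 or 100 nM final alongside test compound for 18 h at 37 C.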

[16] = molecular target: Retinoic acid receptor RXR-alpha (Homo sapiens) (UniProt P19793); assay: as above; conditions: HEK293T RXRa-UAS-bla, beta-lactamase ratio, antagonist mode
Retinoic acid receptor RXR-alpha (Homo sapiens), sequence (P19793 whole entry, looked up): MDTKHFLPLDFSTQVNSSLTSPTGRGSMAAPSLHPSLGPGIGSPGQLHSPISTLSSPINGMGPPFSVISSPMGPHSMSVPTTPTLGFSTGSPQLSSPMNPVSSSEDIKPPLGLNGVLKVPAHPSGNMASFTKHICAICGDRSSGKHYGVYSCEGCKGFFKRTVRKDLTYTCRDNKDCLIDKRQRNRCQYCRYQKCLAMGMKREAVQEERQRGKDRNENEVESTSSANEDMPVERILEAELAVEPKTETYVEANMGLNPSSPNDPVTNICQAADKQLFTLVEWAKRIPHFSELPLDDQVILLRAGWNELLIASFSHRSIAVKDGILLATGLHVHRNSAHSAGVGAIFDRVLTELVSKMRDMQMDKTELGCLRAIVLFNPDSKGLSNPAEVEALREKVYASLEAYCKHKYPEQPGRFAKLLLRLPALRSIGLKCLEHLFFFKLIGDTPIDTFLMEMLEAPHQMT
Method in brief: as §1

[17] = molecular target: Thyroid hormone receptor beta (Homo sapiens) (UniProt P10828); assay: qHTS assay for small molecule antagonists of thyroid hormone receptor beta signaling (AID 588547; active means well fitted inhibition curve with a large enough effect in the signal ratio, with a control signal flat, not every such curve was filed as active; the % refers to the signal ratio;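 further: cells stimulated with 0.4 nM T3 agonist during compound exposure; on the % scale 0 is the no-effect control and ±100 the full control effect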); conditions: TR-UAS-bla HEK293, beta-lactamase ratio, antagonist mode, 18 h
Thyroid hormone receptor beta (Homo sapiens), sequence (P10828 whole entry, looked up): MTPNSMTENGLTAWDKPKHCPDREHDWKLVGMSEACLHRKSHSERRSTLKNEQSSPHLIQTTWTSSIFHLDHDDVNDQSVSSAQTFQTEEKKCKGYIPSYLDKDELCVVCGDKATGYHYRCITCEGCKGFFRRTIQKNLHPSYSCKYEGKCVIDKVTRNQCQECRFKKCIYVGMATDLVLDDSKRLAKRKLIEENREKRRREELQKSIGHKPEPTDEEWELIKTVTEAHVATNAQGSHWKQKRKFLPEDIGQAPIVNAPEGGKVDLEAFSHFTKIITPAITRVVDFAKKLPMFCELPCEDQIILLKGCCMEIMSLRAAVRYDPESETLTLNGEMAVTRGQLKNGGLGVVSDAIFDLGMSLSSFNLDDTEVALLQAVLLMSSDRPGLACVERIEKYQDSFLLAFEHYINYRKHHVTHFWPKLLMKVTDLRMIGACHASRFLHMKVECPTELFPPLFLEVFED
Method in brief: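 Inhibition of T3-driven (0.4nM final) beta-lactamase reporter activity was measured over 0.59 nM to 92 uM compound after 18 h at 37 C. The cells were GripTite HEK293 TR-UAS-bla in charcoal/dextran-stripped serum, with CCF4 ratio read-out and IC50 from Hill fits.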

[18] = qHTS assay for environmental chemicals that activate the Aryl hydrocarbon Receptor (AhR) signaling pathway (AID 651777); conditions: 1A2-DRE human hepatoma cells, luciferase, 24 h; activation: stronger effect = higher value; further: % of control where 0% means no effect; nearly all actives have a fitted effect of over 15% in size
Method in brief: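 Concentration–response screening used 1,200 1A2-DRE cells per well, 24 hr compound exposure (37 C, 5% CO2), and One-Glo luminescence as the AhR-driven CYP1A2 reporter signal.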

[19] = molecular target: Nuclear receptor subfamily 1 group I member 2 (Rattus norvegicus) (UniProt Q9R1A7); assay: qHTS assay for small molecule activators of the rat pregnane X receptor (rPXR) signaling pathway (AID 651751; call rule not given here; further: 0% is about no effect); conditions: rPXR reporter cells, luciferase (One-Glo), 24 h
Nuclear receptor subfamily 1 group I member 2 (Rattus norvegicus), sequence (Q9R1A7 whole entry, looked up): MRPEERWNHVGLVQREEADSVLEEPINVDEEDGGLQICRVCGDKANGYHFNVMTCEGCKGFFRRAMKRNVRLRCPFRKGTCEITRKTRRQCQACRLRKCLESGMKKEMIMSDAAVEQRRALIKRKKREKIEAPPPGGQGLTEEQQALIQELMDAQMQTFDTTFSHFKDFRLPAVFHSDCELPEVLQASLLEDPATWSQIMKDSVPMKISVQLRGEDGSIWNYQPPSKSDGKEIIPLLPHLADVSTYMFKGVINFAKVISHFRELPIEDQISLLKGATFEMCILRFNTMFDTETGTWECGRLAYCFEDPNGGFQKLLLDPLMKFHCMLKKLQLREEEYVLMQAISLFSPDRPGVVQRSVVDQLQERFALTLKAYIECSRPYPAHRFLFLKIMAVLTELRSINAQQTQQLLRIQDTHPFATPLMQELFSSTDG

[20] = molecular target: Mitogen-activated protein kinase 10 (Mus musculus) (UniProt Q61831); assay: JNK3 AlphaScreen Assay (AID 530; active means well fitted curve in either direction with a large enough effect, not every such curve was filed as active;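 further: kinase came from lysate of stimulated human HepG2 cells; signal reports phosphorylation of biotinylated GST-cJun 1-79 at Ser73 with 10 µM ATP; on the % scale 0 is the no-effect control and ±100 the full control effect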); conditions: JNK3 lysate, c-Jun phosphorylation; series mostly up to 11.4 µM
Method in brief: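 qHTS titrations with 15 min compound pre-incubation before adding ATP (10 uM final). Read-out: AlphaScreen of Ser73-phosphorylated biotin-GST-cJun using HepG2 lysate JNK3 activated by IL-1β and TNFα.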

C[Si](C)(C)Cl
3.42%: max response [15]
inactive: Potency [1] > 92 µM | Potency [2] > 92 µM | activity change, negative = cytotoxicity [3] -6.55% | Potency [4] | outcome [5] | Potency [6] | Potency [7] | Potency [8] | Potency [9] | Potency [10] | Potency [11] | Potency [12] | Potency [13] | Potency [14] | max response [16] 16.7% | activity change % (negative = inhibition) [17] -7.14% | activation [18] 1.28% | max response [19] 1.16%

OC1CCCCC1
inactive: Potency [1] > 92 µM | Potency [2] > 92 µM | activity change, negative = cytotoxicity [3] -3.26% | Potency [4] | outcome [5] | Potency [6] | Potency [7] | Potency [8] | Potency [9] | Potency [10] | Potency [11] | Potency [12] | Potency [13] | Potency [14] | max response [16] -3.43% | activity change % (negative = inhibition) [17] 4.86% | activation [18] -0.284% | max response [19] 1.53%
10.1%: max response [15]

O=[N+]([O-])c1cc(N(CCO)CCO)ccc1NCCO
inactive: outcome [5] | Potency [6] | Potency [10] | Potency [11] | Potency [12] | Potency [13] | Potency [14] | max response [16] 0.262% and 0.951% | activity change % (negative = inhibition) [17] 14.2% and 12% | activation [18] -2.68% and -1.58% | max response [19] -6.76% and -5.03%
5.15% and -22.9%: max response [15]

Oc1cc(Cl)cc(Cl)c1Cl
active: Potency [3] 31.6 µM
inactive: Potency [1] > 92 µM | Potency [2] > 92 µM | Potency [20] | Potency [4] | outcome [5] | Potency [6] | Potency [7] | Potency [8] | Potency [9] | Potency [10] | Potency [11] | Potency [12] | Potency [14] | activation [18] 2.22% | max response [19] 0.309%

CC/C=C/C/C=C/C/C=C/CCCCCCCC(=O)OCC
inactive: Potency [1] > 92 µM | Potency [2] > 92 µM | activity change, negative = cytotoxicity [3] -12.6% | Potency [4] | activation [18] 0.56% | max response [19] 2.44%
active: Potency [8] 31.6 µM | Potency [9] 50.1 µM | Potency [11] 39.8 µM | Potency [12] 31.6 µM | Potency [13] 39.8 µM | Potency [14] 25.1 µM

C=C1CC[C@H](O)C/C1=C/C=C1\CCC[C@]2(C)[C@@H]([C@H](C)CCCC(C)C)CC[C@@H]12
active: Potency [1] 61.2 µM | Potency [3] 31.6 µM | Potency [4] 39.8 µM | Potency [6] 31.6 µM | Potency [7] 39.8 µM | Potency [8] 39.8 µM | Potency [9] 50.1 µM | Potency [12] 39.8 µM | Potency [13] 50.1 µM | Potency [14] 31.6 µM
inactive: Potency [2] > 92 µM | Potency [20] | activation [18] 5.81% | max response [19] 7.46%

Cc1cc(-c2ccc(N=Nc3cc(S(=O)(=O)O)c4ccccc4c3N)c(C)c2)ccc1N=Nc1cc(S(=O)(=O)O)c2ccccc2c1N
inactive: outcome [5] | Potency [8] | Potency [14] | max response [16] 0.921% | activity change % (negative = inhibition) [17] -25.1% | activation [18] 0.307% | max response [19] -3.26%
-6.21%: max response [15]
